Screening data from PubChem.
Shown are actives, neighbours in structure and some others; about 17% of the full set was active somewhere.
HT1080 IDH1KD tx: kills HT-1080 cells with IDH1 knockdown | HT-1080 IDH1 knockdown viability, ATP luminescence, 48 h | Potency, µM (top dose mostly 46.1 µM), actives largely listed as cytotoxic | 2% of 360,000 active | AID 686971
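After a 2 h attachment period, IDH1KD HT-1080 cells took pin-transferred compound for 48 h at 37 °C; ATP-based luminescence after 10 min room-temperature reagent incubation reported viability.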
TDP1 cell CPT: DT40-hTDP1 cell growth loss with CPT; Potency, µM (highest dose often 46.2 µM), actives largely listed as inhibitors; chicken DT40 Tdp1-/-;hTDP1 cells + 20 nM CPT, ATP luminescence, 48 h; AID 686979; 12% of 420,000 active; note: nearly all actives have a fitted effect of over 55% in size
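Chicken DT40 Tdp1-/- cells complemented with human TDP1, 400 cells/well, exposed to compounds plus 20 nM camptothecin for at least 48 h at 37 C; viability read as ATP content by CellTiter-Glo luminescence.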
TGFb inhibitor: inhibitors of TGF-b signaling; HepG2 CAGA-GFP TGF-b/SMAD3 reporter, GFP fluorescence, 18 h; TGF-beta stimulated, 500 pg/mL final; Potency, µM (titrated, usually from 46.1 µM), usual class: inhibitors; 1.2% of 410,000 active; AID 588855; note: nearly all actives have a fitted effect of over 65% in size
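TGF-beta reporter screen: HEPG2 CAGA-GFP, 1% FBS, 500 pg/mL TGF-beta final, 18 h; per-cell GFP summed per well; curves fitted and categorized by class.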
HT1080-NT tox: kills 2HG-producing HT-1080-NT fibrosarcoma cells; Potency, µM (highest dose often 46.1 µM), hits mostly cytotoxic; 1.6% of 360,000 active; HT-1080-NT fibrosarcoma viability, CellTiter-Glo ATP luminescence, 48 h; AID 686970;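 note: NT is the 2HG producing partner of a matched IDH1 knockdown line; nearly all actives have a fitted effect of over 55% in size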
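Viability by CellTiter-Glo luminescence after 48 h compound exposure at 37C of HT-1080-NT cells (750/well, RPMI, 5% FBS). % activity scaled between DMSO wells and medium-only wells, then curve-fitted and categorized by curve class.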
TDP1 cell noCPT: qHTS for Inhibitors of human tyrosyl-DNA phosphodiesterase 1 (TDP1): qHTS in cells in absence of CPT. DT40 Tdp1-/- hTDP1 cells, no CPT, ATP luminescence, 48 h. 15% of 420,000 active. Potency, µM (top dose mostly 46.2 µM), usual class: inhibitors; note: nearly all actives have a fitted effect of over 55% in size
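Cells were dispensed at 400 per well, compounds added by pin tool, plates incubated ≥48 hr at 37 °C, then CellTiter-Glo added for 30 min at room temperature before luminescence reading. Line: DT40 Tdp1-/- complemented with hTDP1; camptothecin omitted.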
HepG2 tox: kills HepG2 cells in TGF-b inhibitor counter-screen; HepG2 CAGA-GFP viability, ATP luminescence, 18 h; Potency, µM (doses to about 46.1 µM), most hits filed as cytotoxic; 0.76% of 410,000 active
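HepG2 CAGA-GFP cells (1000/well, DMEM with 1% FBS) received compound, then TGF-beta at 500 pg/mL final, and were incubated 18 hours at 37 degrees C. Viability was read by CellTiter-Glo luminescence. Media-only wells were set as complete cell-killing and DMSO as no toxicity.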
Hits are given with their value; [ ] = another dose, or the depositor's remark. Calls come from the whole dose curve; as a rule, active = well fitted curve in the direction sought with a large enough effect; inconclusive = small, poorly fitted or top-dose-only effect, or another doubt; inactive = no such curve, though single readings can be large; an effect the other way counts as inactive or inconclusive.

CC(=O)N1CCCC(C(=O)c2ccc3c4c(cccc24)CC3)C1 (stereo not drawn) was read as HT1080 IDH1KD tx inactive, TDP1 cell CPT inactive, TGFb inhibitor inactive, HT1080-NT tox inactive, TDP1 cell noCPT 23µM and HepG2 tox inactive.
C/C(=N\NC(N)=O)c1cccc(Cl)c1 was read as HT1080 IDH1KD tx inactive, TDP1 cell CPT inconclusive, TGFb inhibitor inactive, HT1080-NT tox inactive, TDP1 cell noCPT inactive and HepG2 tox inactive.
`CNc1nc(NCc2ccccc2)c2sccc2n1` gave HT1080 IDH1KD tx inconclusive, TDP1 cell CPT 18.4µM, TGFb inhibitor inconclusive, HT1080-NT tox inconclusive, TDP1 cell noCPT 16.4µM and HepG2 tox inactive.
`Cc1ccc(S(=O)(=O)Nc2cc(C(=O)NCCN(C)C)ccc2N2CCCCC2)cc1` gave HT1080 IDH1KD tx inconclusive, TDP1 cell CPT inconclusive, TGFb inhibitor inactive, HT1080-NT tox inconclusive, TDP1 cell noCPT 16.4µM and HepG2 tox inactive.
For Cc1cccc(-n2c(SCC(=O)Nc3ccccc3Cl)nc3n[nH]c(C)c3c2=N)c1 the results were TDP1 cell CPT 14.6µM, TGFb inhibitor inactive, TDP1 cell noCPT 20.6µM and HepG2 tox inactive.
For Nc1nc(=S)c2snnc2[nH]1 the results were TDP1 cell CPT 11µM, TGFb inhibitor inactive, TDP1 cell noCPT 16µM and HepG2 tox inactive.
Screening CCCCCNC(=O)c1ccc2c(c1)ncn2-c1cccc(C)c1 returned TDP1 cell CPT inconclusive, TGFb inhibitor inactive, TDP1 cell noCPT inconclusive and HepG2 tox inactive.
Screening Cc1c(C(=O)NCc2cccc(Cl)c2)sc2ncnc(N(C)C3CCCCC3)c12 returned TDP1 cell CPT 20.6µM, TGFb inhibitor inconclusive, TDP1 cell noCPT inconclusive and HepG2 tox inactive.
COc1ccc(-c2c(=O)n(OCc3nc4ccccc4[nH]3)c3ccccc3[n+]2[O-])cc1 was read as HT1080 IDH1KD tx inactive, TDP1 cell CPT inactive, TGFb inhibitor inactive, HT1080-NT tox inactive, TDP1 cell noCPT inconclusive and HepG2 tox inactive.
For CCOc1ccccc1CNC(=O)C1CCN(S(=O)(=O)c2cccc3nonc23)CC1 the results were TDP1 cell CPT inactive, TGFb inhibitor inactive, TDP1 cell noCPT inactive and HepG2 tox inactive.
`Cc1ccc(-c2onc(C)c2C)cc1S(=O)(=O)N1c2ccccc2CC1C` (stereo not drawn) gave TDP1 cell CPT inconclusive, TGFb inhibitor inconclusive, TDP1 cell noCPT 16µM and HepG2 tox inactive.
`Cn1c2ccccc2c(=O)c2ccc(NCCc3cccs3)cc21` gave HT1080 IDH1KD tx inactive, TDP1 cell CPT inconclusive, TGFb inhibitor inconclusive, HT1080-NT tox inactive, TDP1 cell noCPT inconclusive and HepG2 tox inactive.
COc1cccc(-n2c(SCC(N)=O)nnc2-c2ccncc2)c1 was read as HT1080 IDH1KD tx inactive, TDP1 cell CPT inactive, TGFb inhibitor inactive, HT1080-NT tox inactive, TDP1 cell noCPT inactive and HepG2 tox inactive.
For Cc1ccc2c(c1)C(=O)C(=O)N2CCOc1ccccc1 the results were HT1080 IDH1KD tx 21µM, TDP1 cell CPT 0.58µM, TGFb inhibitor inconclusive, HT1080-NT tox 7.3µM, TDP1 cell noCPT 0.73µM and HepG2 tox inactive.
For Cc1ccc(CN(C)C(=O)c2cccc(S(=O)(=O)N3CCCC3)c2)cc1 the results were HT1080 IDH1KD tx inactive, TDP1 cell CPT inconclusive, TGFb inhibitor inactive, HT1080-NT tox inactive, TDP1 cell noCPT inconclusive and HepG2 tox inactive.
`CC(C(=O)Nc1ccc(C(N)=O)cc1)N1C(=O)c2ccccc2S1(=O)=O` (stereo not drawn) gave HT1080 IDH1KD tx inactive, TDP1 cell CPT inactive, TGFb inhibitor inactive, HT1080-NT tox inactive, TDP1 cell noCPT inactive and HepG2 tox inactive.
`O=S(=O)(c1ccc(Br)cc1)N1CCN(c2ccc3nnc(-c4ccccc4)n3n2)CC1` gave HT1080 IDH1KD tx inactive, TDP1 cell CPT 18.4µM, TGFb inhibitor inactive, HT1080-NT tox inactive, TDP1 cell noCPT 20.6µM and HepG2 tox inactive.
